Source: PubChem BioAssay (National Center for Advancing Translational Sciences (NCATS))
In the library only some 10% were active in any assay of this set; here they are far more common.
NIH3T3 tox = cytotoxic compounds in NIH 3T3 cells; NIH 3T3 viability, CellTiter-Glo ATP luminescence, 48-72 h; Potency, µM (series often up to 96.7 µM), inactives show at the top dose activity change, negative = cytotoxicity, usual class: inhibitors; hit rate 4.3% among 94,000; AID 1345082; note: nearly all actives have a fitted effect of over 55% in size
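ATP-dependent luminescence (CellTiter-Glo) served as the viability signal for NIH 3T3 cells treated with compound for 48 or 72 hr at 37 °C.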
HEK cytotox = HEK 293 cell cytotoxicity; HEK 293 viability, ATP luminescence (CellTiter-Glo), 48-72 h; Potency, µM (doses to about 115 µM), without a hit: at the top dose activity change, negative = cytotoxicity, most hits filed as inhibitors; hit rate 6.6% among 94,000; AID 1345083; note: nearly all actives have a fitted effect of over 60% in size
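Read-out: CellTiter-Glo ATP luminescence. Cells: HEK 293, 250 cells/well. Exposure: 48 or 72 hr, 37 degree Celsius.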
hNpr1 antagonist = human Npr1 receptor antagonism. P16066. HEK293 hNpr1 GloSensor cGMP, ANP-stimulated luminescence. Potency, µM (highest dose often 46.3 µM), for the others: top-dose activity change, negative = inhibition, actives largely listed as inhibitors. hit rate 1.6% among 76,000. AID 1347048; calls by dose curve; note: nearly all actives have a fitted effect of over 60% in size
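HEK293 cells stably expressing human Npr1 and cGMP GloSensor pGS-40F, loaded 2 h with 2% GloSensor reagent, given compound 30 min at room temperature. Luminescence read before and 20 min after 0.1 nM hNppA.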
GPT2 inhibitor = inhibitors of human GPT2 alanine aminotransferase. Recombinant GPT2, coupled pyruvate oxidase/HRP Amplex Red fluorescence. Q8TD30. hit rate 0.25% among 100,000. AID 1671188. Potency, µM (doses to about 57.7 µM), for inactives: top-dose activity change, negative = inhibition, usual class: inhibitors; note: nearly all actives have a fitted effect of over 60% in size
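Recombinant GPT2 (10ng/uL) with 250uM a-KG and 2mM L-alanine, 30 min at room temperature, in HEPES pH 7.5 buffer. Pyruvate detected by pyruvate oxidase/HRP/Amplex Red fluorescence after 30 min in the dark; AOA (50uM) as positive control.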
FLuc inh = blocks purified firefly luciferase enzyme activity; hit rate 2.5% among 76,000; AID 1347043; Potency, µM (highest dose often 115 µM), actives largely listed as inhibitors; purified P. pyralis luciferase, luminescence, biochemical; P08659; note: nearly all actives have a fitted effect of over 65% in size
Target sequence (P08659 whole entry, looked up): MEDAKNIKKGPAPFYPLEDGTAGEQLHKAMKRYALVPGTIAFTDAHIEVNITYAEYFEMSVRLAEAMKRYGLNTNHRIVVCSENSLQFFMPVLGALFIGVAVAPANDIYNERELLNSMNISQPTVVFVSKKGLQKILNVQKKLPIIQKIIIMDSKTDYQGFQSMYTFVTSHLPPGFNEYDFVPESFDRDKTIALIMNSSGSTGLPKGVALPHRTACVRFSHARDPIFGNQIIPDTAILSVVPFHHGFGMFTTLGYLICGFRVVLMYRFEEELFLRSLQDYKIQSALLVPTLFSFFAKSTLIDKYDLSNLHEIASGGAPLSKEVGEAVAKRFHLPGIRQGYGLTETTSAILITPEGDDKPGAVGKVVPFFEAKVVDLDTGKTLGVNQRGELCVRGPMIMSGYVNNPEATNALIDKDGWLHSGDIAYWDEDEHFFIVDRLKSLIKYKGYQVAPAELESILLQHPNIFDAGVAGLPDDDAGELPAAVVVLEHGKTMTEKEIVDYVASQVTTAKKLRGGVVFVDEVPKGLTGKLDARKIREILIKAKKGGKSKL
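FLuc 10nM, D-luciferin 10uM, ATP 10uM, Mg acetate 10mM, Tris acetate pH 7.5, Tween/BSA; cpd qHTS; enzyme added last; CCD luminescence.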
Starred values were filed as active, the others as inactive; i = inactive; ? = inconclusive; nt = no result shown; [ ] = another dose, or the depositor's remark. Unless noted, calls come from the whole dose curve; as a rule, active = well fitted curve in the direction sought with a large enough effect; inconclusive = small, poorly fitted or top-dose-only effect, or another doubt; inactive = no such curve, though single readings can be large; an effect the other way counts as inactive or inconclusive. % is set by controls: 0 for no effect and ±100 for the full control effect; potency is the fitted concentration of half-maximal effect.

SMILES	NIH3T3 tox	HEK cytotox	hNpr1 antagonist	GPT2 inhibitor	FLuc inh
COc1cc2c(cc1OCC1CC1)NC(=O)C21CCN(C(=O)c2cccnc2)CC1	25.1µM*	-16.0%[172 µM]	2.8%[70.6 µM]	-23.2%[88.5 µM]	i
Cc1nc(-c2ccccc2Br)cc([C@H]2CN3CC[C@H]2C[C@@H]3CNC(=O)c2cccs2)n1	?	79.4µM*	-7.3%	i	i
O=C(Nc1ccc(=O)n2c1[C@@H]1C[C@@H](CN(S(=O)(=O)c3ccccc3)C1)C2)c1cncnc1	?	?	-19.3%	-2.7%	i
COc1cc2c(cc1OCC1CC1)NC(=O)C21CCN(C(=O)CCc2cccnc2)CC1	?	-15.9%[172 µM]	-3.0%[70.6 µM]	-11.8%[88.5 µM]	i
COc1ccc(CC(=O)N2CCN(Cc3ccccc3-c3cccnc3)CC2)cc1	?	?	nt	i	nt
Cc1ccc(-c2ccccc2CN2CCN(C(=O)Cc3ccccn3)CC2)cc1Cl	25.1µM*	?	nt	-14.3%	nt
CSCC(=O)Nc1ccc(=O)n2c1[C@@H]1C[C@@H](CN(C(=O)c3ccc(F)cc3)C1)C2	-9.2%[174 µM]	2.8%[172 µM]	-2.1%[70.6 µM]	-25.1%[88.5 µM]	i
C#CCN(C)C[C@H]1CN2CC[C@H]1C[C@@H]2CNC(=O)c1ccccc1	-2.2%[174 µM]	3.2%[172 µM]	-0.7%[70.6 µM]	-3.3%[88.5 µM]	i
Cc1ccc(C(=O)NC[C@H]2C[C@@H]3CCN2C[C@@H]3c2cc(-c3cccs3)nc(C)n2)cc1	28.2µM*	?	-19.9%[70.6 µM]	i	i
Cc1nc(-c2cccs2)cc([C@H]2CN3CC[C@H]2C[C@@H]3CNC(=O)c2ccc3c(c2)OCO3)n1	39.8µM*	?	-6.7%	-0.7%	i
Cc1nc(-c2cccs2)cc([C@H]2CN3CC[C@H]2C[C@@H]3CNC(=O)Nc2cccc(C(F)(F)F)c2)n1	25.1µM*	25.1µM*	4.0%	i	i
O=c1ccc(-c2ccccc2)c2n1C[C@H]1C[C@@H]2CN(Cc2ccc(CO)o2)C1	-11.1%[174 µM]	-12.4%[172 µM]	-0.4%[70.6 µM]	-27.1%[88.5 µM]	i
COc1cc2c(cc1Oc1ccccc1)NC(=O)C21CCN(C(=O)c2scnc2C)CC1	?	44.7µM*	-16.8%	?	i
O=C1NCC2(CCCN(Cc3cc(=O)c4cccc(F)c4[nH]3)C2)O1 (configuration not stated)	i	-9.3%	0.5%	-3.1%	i
COCC(=O)N1CCC2(CC1)C(=O)Nc1cc(Oc3ccccc3)c(OC)cc12	-25.6%[138 µM]	?	-5.5%[70.6 µM]	i	i
Cc1ncc2c(n1)C[C@@H]1CC[C@H]2N1S(=O)(=O)c1c(C)noc1C	i	-4.4%	13.3%	i	i
C#C[C@H]1CN2CC[C@H]1C[C@@H]2CNCc1cccc(Cl)c1	?	126µM*	-4.5%[70.6 µM]	-3.3%[88.5 µM]	i
COc1cc2c(cc1Oc1ccccc1)NC(=O)C21CCN(C(=O)c2cccnc2)CC1	?	56.2µM*	-24.1%[70.6 µM]	3.4%[88.5 µM]	i
CC[C@H]1CN2CC[C@H]1C[C@@H]2CNC(=O)c1ccc(-c2ccccc2)cc1	?	89.1µM*	2.1%[70.6 µM]	-5.0%[88.5 µM]	i
C#C[C@H]1CN2CC[C@H]1C[C@@H]2CNC(=O)c1ccc(C#N)cc1	-0.2%[138 µM]	-0.4%[172 µM]	4.6%[70.6 µM]	-3.7%[88.5 µM]	i
C#C[C@H]1CN2CC[C@H]1C[C@@H]2CNC(=O)c1ccc(-c2ccccc2)cc1	112µM*	89.1µM*	0.9%[70.6 µM]	i	i
O=C(NC[C@H]1C[C@@H]2CCN1C[C@@H]2CN1CCN(c2ccc(F)cc2)CC1)Nc1ccccc1	-22.7%	?	-4.9%	1.5%	i
COc1ccc2c(c1)C1(CCN(C(=O)c3cccc(F)c3)C1)C(=O)N2C (configuration not stated)	-16.7%	?	-1.1%	-5.5%	i
C=C[C@H]1CN2CC[C@H]1C[C@@H]2CNCc1cccc(Cl)c1	?	?	-13.7%[70.6 µM]	i	i
Cc1nc(-c2cccs2)cc([C@H]2CN3CC[C@H]2C[C@@H]3CNC(=O)c2ccccc2)n1	?	?	-15.6%[70.6 µM]	i	i
O=C(NC[C@H]1C[C@@H]2CCN1C[C@@H]2CN1CCN(c2ccc(F)cc2)CC1)Nc1ccsc1	?	79.4µM*	0.6%	i	i
CC[C@H]1CN2CC[C@H]1C[C@@H]2CNC(=O)c1ccc2ccccc2c1	?	?	-12.0%[70.6 µM]	4.4%[88.5 µM]	i
